The supplement of paper PMC9492666
Structures can show the parent of a compound that is named as a salt.

Tested on: HCC1937
Experiment: relative cell viability, compound + erastin, vs DMSO (fraction of DMSO control); higher = less growth inhibition
Conditions: 72 h
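Also: viability read by CCK-8 kit in 96-well plates, part of a combination screen pairing lipid-metabolism-targeting compounds with erastin.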

Row | Structure (SMILES) | relative cell viability
1 | CCCCCCCCCCCCC/C=C/[C@@H](O)[C@@H](N)CO + CCOc1ccccc1-n1c(C(C)N2CCN(C(=O)COc3ccc(Cl)cc3)CC2)nc2ccccc2c1=O [erastin] | 0.248
2 | COc1ccc(C(=O)/C=C/c2ccccc2)cc1 [4'-Methoxychalcone] + CCOc1ccccc1-n1c(C(C)N2CCN(C(=O)COc3ccc(Cl)cc3)CC2)nc2ccccc2c1=O [erastin] | 0.54
3 | CC(C)OC(=O)C(C)(C)Oc1ccc(C(=O)c2ccc(Cl)cc2)cc1 [Fenofibrate] + CCOc1ccccc1-n1c(C(C)N2CCN(C(=O)COc3ccc(Cl)cc3)CC2)nc2ccccc2c1=O [erastin] | 0.878
4 | CCN(CC)CCN(Cc1ccc(-c2ccc(C(F)(F)F)cc2)cc1)C(=O)Cn1c(SCc2ccc(F)cc2)nc(=O)c2c1CCC2 [Darapladib] + CCOc1ccccc1-n1c(C(C)N2CCN(C(=O)COc3ccc(Cl)cc3)CC2)nc2ccccc2c1=O [erastin] | 0.0574
5 | CC(C)=CCC[C@](C)(O)[C@H]1CC[C@]2(C)[C@@H]1[C@H](O)C[C@@H]1[C@@]3(C)CC[C@H](O)C(C)(C)[C@@H]3[C@@H](O)C[C@]12C [(20S)-Protopanaxatriol] + CCOc1ccccc1-n1c(C(C)N2CCN(C(=O)COc3ccc(Cl)cc3)CC2)nc2ccccc2c1=O [erastin] | 0.772
6 | CCCCCCCCCCOc1ccc(C(=O)Nc2cc(C(=O)NCCCC)ccc2SC)cc1 + CCOc1ccccc1-n1c(C(C)N2CCN(C(=O)COc3ccc(Cl)cc3)CC2)nc2ccccc2c1=O [erastin] | 0.739
7 | O=C(O)CN(CC(=O)O)c1ccccc1OCCOc1ccccc1N(CC(=O)O)CC(=O)O + CCOc1ccccc1-n1c(C(C)N2CCN(C(=O)COc3ccc(Cl)cc3)CC2)nc2ccccc2c1=O [erastin] | 0.597
8 | CCCc1cc(-c2nc(-c3ccc(C)cc3)cs2)ccn1 [Fatostatin] + CCOc1ccccc1-n1c(C(C)N2CCN(C(=O)COc3ccc(Cl)cc3)CC2)nc2ccccc2c1=O [erastin] | 0.534
9 | Cc1cc(N2C[C@@H](C)N[C@@H](C)C2)ncc1-c1ccc(-c2nc3c(ccn3C)c(=O)[nH]2)cc1 + CCOc1ccccc1-n1c(C(C)N2CCN(C(=O)COc3ccc(Cl)cc3)CC2)nc2ccccc2c1=O [erastin] | 0.506
10 | CCOC(=O)C(C)(C)Oc1ccc(Cl)cc1 [Clofibrate] + CCOc1ccccc1-n1c(C(C)N2CCN(C(=O)COc3ccc(Cl)cc3)CC2)nc2ccccc2c1=O [erastin] | 0.801
11 | COc1ccc(C2(CNC(=O)c3ccc(NC(=O)c4ccco4)cc3)CCOCC2)cc1 + CCOc1ccccc1-n1c(C(C)N2CCN(C(=O)COc3ccc(Cl)cc3)CC2)nc2ccccc2c1=O [erastin] | 0.518
12 | C[C@@H]1OCC2(CCN(c3cnc(Sc4ccnc(N)c4Cl)c(N)n3)CC2)[C@@H]1N + CCOc1ccccc1-n1c(C(C)N2CCN(C(=O)COc3ccc(Cl)cc3)CC2)nc2ccccc2c1=O [erastin] | 0.553
13 | CCOC(=O)N1c2ccc(C(F)(F)F)cc2[C@@H](N(Cc2cc(C(F)(F)F)cc(C(F)(F)F)c2)C(=O)OC)C[C@H]1CC [Torcetrapib] + CCOc1ccccc1-n1c(C(C)N2CCN(C(=O)COc3ccc(Cl)cc3)CC2)nc2ccccc2c1=O [erastin] | 0.66
14 | C=C(C)[C@@H]1CC[C@]2(CO)CC[C@]3(C)[C@H](CC[C@@H]4[C@@]5(C)CC[C@H](O)C(C)(C)[C@@H]5CC[C@]43C)[C@@H]12 [Betulin] + CCOc1ccccc1-n1c(C(C)N2CCN(C(=O)COc3ccc(Cl)cc3)CC2)nc2ccccc2c1=O [erastin] | 0.524
15 | CC(C)(C)NC(=O)[C@H]1CC[C@H]2[C@@H]3CC[C@H]4NC(=O)C=C[C@]4(C)[C@H]3CC[C@]12C [Finasteride] + CCOc1ccccc1-n1c(C(C)N2CCN(C(=O)COc3ccc(Cl)cc3)CC2)nc2ccccc2c1=O [erastin] | 0.873
16 | CC(C)(Oc1ccc(C(=O)c2ccc(Cl)cc2)cc1)C(=O)O [Fenofibric acid] + CCOc1ccccc1-n1c(C(C)N2CCN(C(=O)COc3ccc(Cl)cc3)CC2)nc2ccccc2c1=O [erastin] | 0.677
17 | CC(C)n1c(/C=C/C(O)CC(O)CC(=O)O)c(-c2ccc(F)cc2)c2ccccc21 (centres undefined) [Fluvastatin sodium salt] + CCOc1ccccc1-n1c(C(C)N2CCN(C(=O)COc3ccc(Cl)cc3)CC2)nc2ccccc2c1=O [erastin] | 0.58
18 | CC(=O)O[C@H](CC=C(C)C)C1=CC(=O)c2c(O)ccc(O)c2C1=O [Acetyl shikonin] + CCOc1ccccc1-n1c(C(C)N2CCN(C(=O)COc3ccc(Cl)cc3)CC2)nc2ccccc2c1=O [erastin] | 0.617
19 | O=C(Nc1ccc(C(O)(C(F)(F)F)C(F)(F)F)cc1)c1ccc(C(F)(F)F)cc1 + CCOc1ccccc1-n1c(C(C)N2CCN(C(=O)COc3ccc(Cl)cc3)CC2)nc2ccccc2c1=O [erastin] | 0.366
